Experimental data as given in PubChem BioAssay (EPA / NIEHS).
Records with an inconclusive call do not appear. Calls of active or inactive are those of the source. How the source made its calls, unless noted: active means hit-call score of the fitted dose curve at least 0.9, where 1 is the maximum; inconclusive means response in the unintended direction; inactive means score below 0.9.

Tests used:
[1] = ATG_TAL_CIS: Attagene CIS-FACTORIAL HepG2 Assay for human TAL Basal Promoter (AID 2282966; active means hit-call score of the fitted dose curve at least 0.9, where 1 is the maximum; inactive means score below 0.9;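 further: background control endpoint measuring basal TAL promoter reporter mRNA not a specific factor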); conditions: HepG2 Attagene cis-factorial TAL promoter reporter; actives raise or lower the signal
Summary of the method: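 RT-PCR plus capillary electrophoresis quantifies reporter mRNA induction in transiently transfected HepG2 cells after 24 h chemical treatment. DMSO serves as negative control and baseline for bidirectional fitting.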

[2] = ATG_TGFb_CIS: Attagene CIS-FACTORIAL HepG2 Assay for human Transforming Growth Factor (TGF) (AID 2282967; active means hit-call score of the fitted dose curve at least 0.9, where 1 is the maximum; inactive means score below 0.9); conditions: HepG2 Attagene CIS TGFb reporter, mRNA transcription; actives raise or lower the signal
Summary of the method: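 After a 24-hour incubation with compound, transfected HepG2 cells were lysed for RNA; reporter cDNA was amplified, fluorescently end-labeled and separated by CE. DMSO served as baseline for bidirectional fits.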

[3] = target: Nuclear receptor subfamily 1 group I member 3 (Homo sapiens) (UniProt Q14994); experiment: ATG_CAR_TRANS: Attagene TRANS-FACTORIAL HepG2 Assay for human Constitutive Androstane Receptor (CAR) (AID 2282969); conditions: HepG2 Attagene TRANS-FACTORIAL CAR reporter;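 further: activators raise reporter mRNA above DMSO so AC50 marks induction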
Summary of the method: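 Readout is reporter mRNA induction, quantified by fluorescent primer extension and capillary electrophoresis after RT-PCR. Cells were HepG2 transiently carrying chimeric NR-Gal4 constructs with GAL4-UAS reporters, treated for 24 h; activity scored upward from DMSO.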

[4] = target: X-box-binding protein 1 (Homo sapiens) (UniProt P17861); experiment: ATG_Xbp1_CIS: Attagene CIS-FACTORIAL HepG2 Assay for human X-box Binding Protein 1 (XBP1) (AID 2282972; active means hit-call score of the fitted dose curve at least 0.9, where 1 is the maximum; inactive means score below 0.9); conditions: HepG2 XBP1 cis-element reporter, Attagene multiplex; actives raise or lower the signal
Summary of the method: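 After a 24-hour chemical exposure of HepG2 cells carrying cis-regulated reporters, reporter mRNA levels are assessed. Quantification uses RT-PCR, 6-FAM labelling and capillary electrophoresis. Gain- or loss-of-signal is fitted against DMSO.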

[5] = ATG_M_19_TRANS: Attagene TRANS-FACTORIAL HepG2 Assay for M19 Transcription Factor (Internal Marker) (AID 2282974); conditions: HepG2 Attagene TRANS-FACTORIAL M19 internal marker reporter
Summary of the method: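 Using RT-PCR and capillary electrophoresis, reporter mRNA from transiently transfected human HepG2 cells was quantified following 24 h exposure; activity was fitted in the positive direction against DMSO.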

[6] = ATG_GAL4_TRANS: Attagene TRANS-FACTORIAL HepG2 Assay for GAL4 (Internal Marker) (AID 2282976); conditions: HepG2 Attagene TRANS GAL4 internal marker reporter
Summary of the method: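 In transfected human HepG2 liver cells dosed 24 h, GAL4 reporter mRNA serves as a baseline marker. Detection by RT-PCR with fluorescent capillary electrophoresis, activity fitted upward relative to DMSO.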

[7] = target: Glucocorticoid receptor (Homo sapiens) (UniProt P04150); experiment: ATG_GR_TRANS: Attagene TRANS-FACTORIAL HepG2 Assay for human Glucocorticoid Receptor (GR) (AID 2282978); conditions: HepG2 Attagene TRANS GR reporter, mRNA transcription;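 further: activators score as hits since higher reporter transcript over DMSO is fitted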
Summary of the method: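 Exogenous NR-GAL4 fusion activity was assessed through induced GAL4-UAS reporter transcripts in transfected human HepG2 cells, quantified after 24 h by RT-PCR and fluorescent capillary electrophoresis with DMSO as baseline.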

[8] = target: Oxysterols receptor LXR-alpha (Homo sapiens) (UniProt Q13133); experiment: ATG_LXRa_TRANS: Attagene TRANS-FACTORIAL HepG2 Assay for human Liver X Receptor alpha (LXRa) (AID 2282980); conditions: HepG2 Attagene TRANS reporter, LXRa transactivation
Summary of the method: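 Chemical-induced reporter mRNA measured by RT-PCR with fluorescent labelling and capillary electrophoresis after 24 h dosing of transiently transfected HepG2 cells expressing exogenous NR-Gal4 chimeras; increases scored against DMSO baseline.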

[9] = target: Oxysterols receptor LXR-beta (Homo sapiens) (UniProt P55055); experiment: ATG_LXRb_TRANS: Attagene TRANS-FACTORIAL HepG2 Assay for human Liver X Receptor beta (LXRb) (AID 2282981); conditions: HepG2 Attagene TRANS GAL4-LXRb reporter, mRNA
Summary of the method: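 Transient transfection HepG2 (multiplexed RTUs, GAL4-UAS); NR-Gal4 chimera; 24 h exposure; RNA → RT-PCR → 6-FAM primer extension → HpaI → CE; increase vs DMSO.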

[10] = ATG_M_32_TRANS: Attagene TRANS-FACTORIAL HepG2 Assay for M32 Transcription Factor (Internal Marker) (AID 2282984); conditions: HepG2 Attagene TRANS M32 internal marker reporter;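 further: transcript level of a background control reporter unit measured by RT-PCR and capillary electrophoresis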
Summary of the method: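 Measures reporter mRNA induction in human HepG2 liver cells after 24 h chemical treatment. Transcripts from transiently transfected GAL4-UAS reporter units are amplified, fluorescently labelled and sized by capillary electrophoresis; gain of signal relative to DMSO.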

[11] = target: Transcriptional activator Myb (Homo sapiens) (UniProt P10242); experiment: ATG_Myb_CIS: Attagene CIS-FACTORIAL HepG2 Assay for human Myeloblastosis (Myb) Proto-Oncogene Transcription Factor (AID 2282986; active means hit-call score of the fitted dose curve at least 0.9, where 1 is the maximum; inactive means score below 0.9); conditions: HepG2 Attagene CIS-FACTORIAL Myb reporter transcription; actives raise or lower the signal
Summary of the method: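 In this HepG2 transient-transfection format, cis-regulated reporter mRNA is quantified 24 h post-dosing by RT-PCR with capillary electrophoresis, fitted bidirectionally to DMSO baseline.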

[12] = target: Nuclear respiratory factor 1 (Homo sapiens) (UniProt Q16656); experiment: ATG_NRF1_CIS: Attagene CIS-FACTORIAL HepG2 Assay for human Nuclear Respiratory Factor 1 (NRF1) Orphan Gene (AID 2282987; active means hit-call score of the fitted dose curve at least 0.9, where 1 is the maximum; inactive means score below 0.9); conditions: HepG2 NRF1 cis-element reporter, Attagene multiplex; actives raise or lower the signal
Summary of the method: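 Using DMSO as baseline, gain- or loss-of-signal was fitted for reporter mRNA levels in HepG2 cells transiently transfected with cis-regulated reporter units. Samples were taken 24 h after dosing and read by RT-PCR with capillary electrophoresis.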

[13] = ATG_VDRE_CIS: Attagene CIS-FACTORIAL HepG2 Assay for human Vitamin D Receptor Element (VDRE) (AID 2282968; active means hit-call score of the fitted dose curve at least 0.9, where 1 is the maximum; inactive means score below 0.9); conditions: HepG2 VDRE cis-reporter transcription, actives raise or lower the signal
Summary of the method: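 Reporter mRNA induction, quantified by capillary electrophoresis of fluorescently labelled RT-PCR products, was read 24 h after dosing HepG2 cells carrying transiently transfected cis-regulated reporter units; gain or loss relative to DMSO.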

[14] = ATG_M_06_TRANS: Attagene TRANS-FACTORIAL HepG2 Assay for M06 Transcription Factor (Internal Marker) (AID 2282983); conditions: HepG2 Attagene TRANS M06 internal marker reporter;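 further: reporter transcript level by RT-PCR then capillary electrophoresis fluorescence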
Summary of the method: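 Cells: HepG2, transient multi-reporter transfection. Exposure: 24 h. Detection: RT-PCR, 6-FAM labelling, HpaI digestion (2 h, 37 °C), capillary electrophoresis. Baseline: DMSO.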

[15] = target: Nuclear receptor subfamily 4 group A member 2 (Homo sapiens) (UniProt P43354); experiment: ATG_NURR1_TRANS: Attagene TRANS-FACTORIAL HepG2 Assay for human Nuclear Receptor Related Protein 1 (NURR1) (AID 2282985); conditions: HepG2 Attagene TRANS reporter, mRNA readout
Summary of the method: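 Transient transfection of HepG2, human liver cells, with multiple GAL4-UAS reporter transcription units. Cells dosed 24 h, RNA isolated, reverse-transcribed, PCR-amplified, FAM-labelled, HpaI-digested, sized by capillary electrophoresis. DMSO served as negative control.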

[16] = target: Bile acid receptor (Homo sapiens) (UniProt Q96RI1); experiment: ATG_FXR_TRANS: Attagene TRANS-FACTORIAL HepG2 Assay for Farnesoid X Receptor (FXR) (AID 2282979); conditions: HepG2 Attagene TRANS FXR-GAL4 reporter transcription;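 further: hits raise reporter mRNA above DMSO so AC50 marks FXR activation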
Summary of the method: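 Reporter transcripts from transfected HepG2 cells were measured 24 h after dosing, using RT-PCR with capillary electrophoresis of 6-FAM-labelled fragments. The read-out reflects activity of exogenous FXR-Gal4 chimera on GAL4-UAS units, with induction relative to DMSO.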

[17] = target: Hepatocyte nuclear factor 4-alpha (Homo sapiens) (UniProt P41235); experiment: ATG_HNF4a_TRANS: Attagene TRANS-FACTORIAL HepG2 Assay for human Hepatocyte Nuclear Factor 4 alpha (HNF4a) (AID 2282982); conditions: HepG2 HNF4a transactivation reporter, mRNA readout
Summary of the method: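 Readout is fluorescent reporter-transcript fragments resolved by capillary electrophoresis after RT-PCR from HepG2 cells dosed for 24 h. Cells carried transfected GAL4-UAS reporter constructs measuring exogenous NR-GAL4 chimera activity; DMSO served as baseline.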

[18] = target: Estrogen receptor (Homo sapiens) (UniProt P03372); experiment: ATG_ERa_TRANS: Attagene TRANS-FACTORIAL HepG2 Assay for human Estrogen Receptor alpha (ERa) (AID 2282970); conditions: HepG2 Attagene TRANS ERa GAL4 reporter, mRNA
Summary of the method: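 Cells: HepG2, transiently transfected. Construct: GAL4-UAS reporter units regulated by exogenous NR-Gal4 chimeras. Time: 24 h. Detection: reporter mRNA by RT-PCR, capillary electrophoresis, fluorescence. Baseline: DMSO, upward fitting.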

Measured: AC50

Nuclear respiratory factor 1 (Homo sapiens), sequence (Q16656 whole entry, looked up): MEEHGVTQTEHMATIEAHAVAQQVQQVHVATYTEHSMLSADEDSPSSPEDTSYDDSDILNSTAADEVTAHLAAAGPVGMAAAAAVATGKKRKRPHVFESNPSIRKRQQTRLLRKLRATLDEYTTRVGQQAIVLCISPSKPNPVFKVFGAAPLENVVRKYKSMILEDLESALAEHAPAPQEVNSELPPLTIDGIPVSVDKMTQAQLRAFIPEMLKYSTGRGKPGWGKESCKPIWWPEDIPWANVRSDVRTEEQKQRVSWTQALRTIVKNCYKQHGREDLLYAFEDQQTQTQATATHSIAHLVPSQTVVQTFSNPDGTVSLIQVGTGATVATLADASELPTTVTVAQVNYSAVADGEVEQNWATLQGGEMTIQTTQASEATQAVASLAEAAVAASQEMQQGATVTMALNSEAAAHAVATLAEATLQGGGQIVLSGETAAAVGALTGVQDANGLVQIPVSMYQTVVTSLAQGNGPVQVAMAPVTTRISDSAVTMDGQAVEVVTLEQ
Bile acid receptor (Homo sapiens), sequence (Q96RI1 whole entry, looked up, the tested form may be a part): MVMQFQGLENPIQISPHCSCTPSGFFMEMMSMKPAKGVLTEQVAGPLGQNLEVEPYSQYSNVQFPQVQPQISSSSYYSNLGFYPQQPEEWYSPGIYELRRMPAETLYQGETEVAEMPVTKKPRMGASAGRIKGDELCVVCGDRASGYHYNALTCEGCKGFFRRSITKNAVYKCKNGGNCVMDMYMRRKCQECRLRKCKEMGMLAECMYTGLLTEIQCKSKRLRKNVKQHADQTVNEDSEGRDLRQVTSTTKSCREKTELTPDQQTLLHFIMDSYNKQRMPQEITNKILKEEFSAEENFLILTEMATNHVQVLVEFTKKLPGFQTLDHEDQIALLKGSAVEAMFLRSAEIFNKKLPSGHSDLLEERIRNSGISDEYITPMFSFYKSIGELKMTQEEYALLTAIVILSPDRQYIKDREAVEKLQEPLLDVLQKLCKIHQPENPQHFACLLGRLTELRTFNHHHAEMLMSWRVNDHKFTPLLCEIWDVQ
Hepatocyte nuclear factor 4-alpha (Homo sapiens), sequence (P41235 whole entry, looked up, the tested form may be a part): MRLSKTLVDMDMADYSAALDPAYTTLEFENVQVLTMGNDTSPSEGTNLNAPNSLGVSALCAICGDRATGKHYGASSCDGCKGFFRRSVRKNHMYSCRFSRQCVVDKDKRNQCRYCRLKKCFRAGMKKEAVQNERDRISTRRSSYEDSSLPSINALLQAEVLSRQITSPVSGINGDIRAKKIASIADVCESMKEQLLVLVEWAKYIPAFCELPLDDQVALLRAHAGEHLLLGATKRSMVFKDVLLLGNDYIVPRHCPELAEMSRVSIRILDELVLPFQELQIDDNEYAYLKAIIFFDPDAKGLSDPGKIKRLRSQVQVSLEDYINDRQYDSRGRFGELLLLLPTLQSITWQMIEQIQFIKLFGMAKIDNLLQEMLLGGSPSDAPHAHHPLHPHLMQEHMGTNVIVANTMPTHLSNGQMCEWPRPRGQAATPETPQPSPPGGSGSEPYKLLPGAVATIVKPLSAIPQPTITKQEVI
Oxysterols receptor LXR-beta (Homo sapiens), sequence (P55055 whole entry, looked up, the tested form may be a part): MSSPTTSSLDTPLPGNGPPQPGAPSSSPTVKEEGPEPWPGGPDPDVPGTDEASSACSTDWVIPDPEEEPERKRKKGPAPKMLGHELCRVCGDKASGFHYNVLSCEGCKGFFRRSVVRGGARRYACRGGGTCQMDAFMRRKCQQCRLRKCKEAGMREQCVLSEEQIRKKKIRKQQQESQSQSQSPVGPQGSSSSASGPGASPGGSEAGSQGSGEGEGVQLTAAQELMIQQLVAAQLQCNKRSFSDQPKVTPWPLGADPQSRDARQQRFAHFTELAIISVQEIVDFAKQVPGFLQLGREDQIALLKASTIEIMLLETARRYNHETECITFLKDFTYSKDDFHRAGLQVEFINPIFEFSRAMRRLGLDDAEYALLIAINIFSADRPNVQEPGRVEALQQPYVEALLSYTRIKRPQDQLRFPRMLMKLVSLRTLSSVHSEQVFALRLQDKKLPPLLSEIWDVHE
Nuclear receptor subfamily 4 group A member 2 (Homo sapiens), sequence (P43354 whole entry, looked up, the tested form may be a part): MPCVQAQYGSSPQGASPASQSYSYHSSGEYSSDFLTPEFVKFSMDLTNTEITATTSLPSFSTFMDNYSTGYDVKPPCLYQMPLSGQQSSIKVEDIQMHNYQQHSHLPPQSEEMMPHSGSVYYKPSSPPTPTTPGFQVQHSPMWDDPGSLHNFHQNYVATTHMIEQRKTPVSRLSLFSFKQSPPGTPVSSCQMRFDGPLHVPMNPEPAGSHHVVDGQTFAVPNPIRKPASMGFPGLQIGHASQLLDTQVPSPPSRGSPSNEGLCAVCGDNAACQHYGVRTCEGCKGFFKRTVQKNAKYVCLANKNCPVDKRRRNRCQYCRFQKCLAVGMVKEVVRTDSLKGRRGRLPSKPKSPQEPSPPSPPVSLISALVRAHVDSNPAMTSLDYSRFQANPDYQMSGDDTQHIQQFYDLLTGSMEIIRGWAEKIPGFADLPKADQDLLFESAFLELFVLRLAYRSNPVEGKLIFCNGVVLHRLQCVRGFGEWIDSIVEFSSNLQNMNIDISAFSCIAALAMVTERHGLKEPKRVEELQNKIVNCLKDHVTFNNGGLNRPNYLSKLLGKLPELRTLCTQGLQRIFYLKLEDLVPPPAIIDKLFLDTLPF
Glucocorticoid receptor (Homo sapiens), sequence (P04150 whole entry, looked up, the tested form may be a part): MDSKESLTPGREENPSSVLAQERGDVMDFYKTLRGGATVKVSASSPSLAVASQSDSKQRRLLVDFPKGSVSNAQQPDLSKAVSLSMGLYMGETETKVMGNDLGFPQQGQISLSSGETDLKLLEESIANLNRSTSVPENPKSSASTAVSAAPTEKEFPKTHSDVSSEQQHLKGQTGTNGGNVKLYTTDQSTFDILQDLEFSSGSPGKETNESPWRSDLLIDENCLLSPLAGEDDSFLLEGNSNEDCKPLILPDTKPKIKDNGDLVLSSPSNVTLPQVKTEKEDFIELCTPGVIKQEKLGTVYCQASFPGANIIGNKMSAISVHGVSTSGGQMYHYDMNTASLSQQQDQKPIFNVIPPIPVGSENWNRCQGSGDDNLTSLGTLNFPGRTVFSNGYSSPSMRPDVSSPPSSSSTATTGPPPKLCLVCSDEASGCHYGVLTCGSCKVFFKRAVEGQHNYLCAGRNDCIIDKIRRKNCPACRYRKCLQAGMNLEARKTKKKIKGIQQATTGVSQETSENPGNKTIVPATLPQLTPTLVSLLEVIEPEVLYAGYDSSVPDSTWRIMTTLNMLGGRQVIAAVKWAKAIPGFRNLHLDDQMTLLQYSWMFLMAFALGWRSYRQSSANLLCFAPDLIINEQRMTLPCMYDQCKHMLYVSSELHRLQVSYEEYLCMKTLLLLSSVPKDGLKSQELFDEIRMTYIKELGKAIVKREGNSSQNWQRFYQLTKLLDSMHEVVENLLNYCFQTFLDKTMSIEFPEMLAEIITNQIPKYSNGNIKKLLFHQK
Nuclear receptor subfamily 1 group I member 3 (Homo sapiens), sequence (Q14994 whole entry, looked up, the tested form may be a part): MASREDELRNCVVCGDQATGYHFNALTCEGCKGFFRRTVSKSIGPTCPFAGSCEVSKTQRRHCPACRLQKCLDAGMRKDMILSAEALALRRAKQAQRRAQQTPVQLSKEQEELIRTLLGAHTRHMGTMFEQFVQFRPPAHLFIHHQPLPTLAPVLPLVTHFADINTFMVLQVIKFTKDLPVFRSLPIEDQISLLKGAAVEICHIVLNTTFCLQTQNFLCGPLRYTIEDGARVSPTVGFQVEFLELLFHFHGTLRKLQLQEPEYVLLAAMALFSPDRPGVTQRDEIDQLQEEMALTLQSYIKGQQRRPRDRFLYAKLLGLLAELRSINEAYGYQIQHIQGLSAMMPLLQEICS
X-box-binding protein 1 (Homo sapiens), sequence (P17861 whole entry, looked up): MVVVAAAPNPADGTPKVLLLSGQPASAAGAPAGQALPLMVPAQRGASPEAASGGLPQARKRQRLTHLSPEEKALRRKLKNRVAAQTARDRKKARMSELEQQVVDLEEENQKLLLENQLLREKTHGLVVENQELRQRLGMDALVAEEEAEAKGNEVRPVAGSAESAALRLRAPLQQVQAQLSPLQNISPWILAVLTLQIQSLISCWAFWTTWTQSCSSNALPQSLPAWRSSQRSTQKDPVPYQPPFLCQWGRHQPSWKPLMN
Transcriptional activator Myb (Homo sapiens), sequence (P10242 whole entry, looked up): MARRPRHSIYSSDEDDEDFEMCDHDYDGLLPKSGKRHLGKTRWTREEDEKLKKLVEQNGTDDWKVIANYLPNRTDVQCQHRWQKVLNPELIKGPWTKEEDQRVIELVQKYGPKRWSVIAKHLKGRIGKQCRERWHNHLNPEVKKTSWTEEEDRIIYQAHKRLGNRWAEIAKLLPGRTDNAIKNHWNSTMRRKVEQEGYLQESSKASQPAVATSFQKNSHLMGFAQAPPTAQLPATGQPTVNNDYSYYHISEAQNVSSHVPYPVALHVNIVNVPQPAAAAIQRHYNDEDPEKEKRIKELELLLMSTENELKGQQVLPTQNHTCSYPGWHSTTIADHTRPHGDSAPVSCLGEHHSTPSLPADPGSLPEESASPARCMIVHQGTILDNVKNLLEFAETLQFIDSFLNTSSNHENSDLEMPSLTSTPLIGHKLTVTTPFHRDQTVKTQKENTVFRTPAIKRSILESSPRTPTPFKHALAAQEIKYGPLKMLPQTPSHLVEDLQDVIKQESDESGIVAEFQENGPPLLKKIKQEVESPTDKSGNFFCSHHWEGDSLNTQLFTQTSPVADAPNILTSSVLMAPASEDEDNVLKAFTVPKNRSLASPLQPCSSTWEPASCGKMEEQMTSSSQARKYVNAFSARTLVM
Oxysterols receptor LXR-alpha (Homo sapiens), sequence (Q13133 whole entry, looked up, the tested form may be a part): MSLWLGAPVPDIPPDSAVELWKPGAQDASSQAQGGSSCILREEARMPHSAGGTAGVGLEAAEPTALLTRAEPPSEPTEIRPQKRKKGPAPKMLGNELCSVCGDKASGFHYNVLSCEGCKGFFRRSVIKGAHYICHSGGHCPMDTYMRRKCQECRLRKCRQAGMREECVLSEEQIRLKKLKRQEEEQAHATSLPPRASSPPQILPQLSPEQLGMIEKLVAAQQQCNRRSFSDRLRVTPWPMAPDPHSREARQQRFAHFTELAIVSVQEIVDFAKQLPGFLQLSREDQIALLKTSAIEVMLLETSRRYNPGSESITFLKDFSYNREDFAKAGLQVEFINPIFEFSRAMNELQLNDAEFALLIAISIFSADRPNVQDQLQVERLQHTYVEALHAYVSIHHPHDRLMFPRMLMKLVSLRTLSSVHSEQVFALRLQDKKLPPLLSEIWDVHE

COc1cc(C)cc(O)c1
not listed: [13] | [14] | [15] | [16] | [17] | [18]
inactive: all other assays above

CC(C)C1CCC(O)CC1 (centres undefined)
not listed: [3] | [5] | [6] | [7] | [16] | [17] | [18]
inactive: all other assays above

CCN(CC)c1ccc2c(-c3ccccc3C(=O)O)c3ccc(=[N+](CC)CC)cc-3oc2c1
active: [13] 33.5 µM
inactive: [1] | [2] | [5] | [6] | [16] | [10] | [11] | [12]

CC1(C)[C@H]2CC[C@]1(C)[C@H](O)C2
not listed: [5] | [8] | [9] | [13] | [16] | [17] | [18]
inactive: all other assays above

C=C(C)[C@@H]1CC[C@@H](C)C[C@@H]1O
inactive: [1] | [2] | [6] | [9] | [14] | [10] | [11] | [12]

O=C[C@H](O)[C@H](O)[C@H](O)CO
inactive: [1] | [2] | [3] | [4] | [6] | [14] | [15] | [11] | [12]

CC1(C)[C@@H]2CC[C@@]1(C)[C@H](O)C2
inactive: [1] | [2] | [4] | [5] | [6] | [7] | [11] | [12]

CNCCO
inactive: [1] | [2] | [4] | [5] | [17] | [14] | [15] | [11] | [12]

C=C(C)C1CCC(C)CC1O (centres undefined)
inactive: [1] | [2] | [5] | [6] | [9] | [17] | [14] | [10] | [11] | [12]

CCO[Si](CCCS)(OCC)OCC
inactive: [1] | [2] | [4] | [5] | [6] | [7] | [9] | [17] | [11] | [12]

CCCCCCCCCCCCSC
not listed: [5] | [6] | [12] | [13] | [15] | [18]
inactive: all other assays above

O=C(O)c1cn(C2CC2)c2cc(N3CCNCC3)c(F)cc2c1=O
inactive: [1] | [2] | [4] | [5] | [6] | [7] | [16] | [14] | [11]

Cc1ccc(S)cc1
active: [18] 25.4 µM | [4] 53.5 µM
inactive: [1] | [2] | [5] | [9] | [17] | [14] | [10] | [11] | [12]

COc1ccnc(CS(=O)c2nc3cc(OC(F)F)ccc3[nH]2)c1OC (centres undefined)
inactive: [1] | [2] | [4] | [7] | [9] | [14] | [11]

O=C(O)c1cn(-c2ccc(F)cc2)c2cc(N3CCNCC3)c(F)cc2c1=O
inactive: [1] | [2] | [4] | [5] | [6] | [7] | [15] | [11] | [12]

COc1c(Cl)c(Cl)c(Cl)c(Cl)c1Cl
inactive: [1] | [2] | [3] | [4] | [7] | [16] | [17] | [14] | [11]
